PD-1 reverse act: reversal of PD-1 mediated T-cell inhibition | activation, % (no concentration beside the values) | primary human CD4 T cells, PD-L1 beads, CellTiter-Glo 96 h | AID 2316 | 29,000 tested, under 10 active; call rule not given here
Hedgehog inh: blocks Sonic Hedgehog signaling | Shh-LIGHT2 Gli-luciferase reporter, 30 h | AID 2313 | inhibition, % (concentration not given with the values) | hit rate 2.1% among 22,000;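 active = mean inhibition across valid replicates above about 65%, limit read from the data; inconclusive = mean under the limit, yet half or more replicates past it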;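 also: pathway switched on by Shh-conditioned medium diluted 1 in 25 in low serum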
YB-1 expression: YB-1 expression inhibition. hit rate 0.37% among 30,000. delta delta Cp (YB-1 minus CDIP) (test concentration not listed). U2OS, qRT-PCR YB-1 vs CDIP delta delta Cp, 16 h; stronger effect = higher value; zero = DMSO, each unit about twofold. AID 434959;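 active = delta delta Cp rounded down to an integer at or above 3, about 3 SD of DMSO wells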;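 also: higher means less YB-1 transcript or more CDIP transcript relative to DMSO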
NOMO-1 viab: STK33 inhibitor candidate reducing NOMO-1 cell viability | inhibition, % (test concentration not listed) | AID 2330 | hit rate 7.5% among 37,000 | NOMO-1 AML viability, CellTiter-Glo luminescence, 72 h; in the data active = inhibition above about 80%; inconclusive = no clear call, values can overlap the other calls
MITF inhib: inhibitors of MITF; TRPM1 promoter luciferase, luminescence, 24 h; inhibition, % (test concentration not listed); hit rate 0.28% among 37,000; in the data active = inhibition above about 85%; inconclusive = no clear call, values can overlap the other calls; inactive = below about 68%;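 also: human melanocyte line stably carrying TRPM1 promoter luciferase reporter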
A number is an active result. Hits are enriched below; roughly 7.4% of the tested compounds scored in any of these assays.

What do the screens show for `CC(=O)Oc1ccc2c(c1)CCC1C2CC[C@@]2(C)C1CC[C@@H]2OC(C)=O` (some centres not stated)?
Hedgehog inh: 67; YB-1 expression: inactive; NOMO-1 viab: inactive; MITF inhib: inactive

What do the screens show for `C[C@@H]1CN([C@H](C)CO)C(=O)Cc2cc(NS(=O)(=O)c3ccc(Cl)cc3)ccc2O[C@H]1CN(C)CC1CCCCC1`?
PD-1 reverse act: inactive; Hedgehog inh: inactive; YB-1 expression: inactive; NOMO-1 viab: 127; MITF inhib: inactive

How did C[C@]12CCC3c4ccc(O)cc4CCC3C1C[C@@H](O)[C@@H]2O (some centres not stated) do in these assays?
Hedgehog inh: inconclusive; YB-1 expression: inactive; NOMO-1 viab: inactive; MITF inhib: inactive

How did COc1cc2c(cc1-c1coc3cc(O[C@@H]4O[C@H](CO)[C@@H](O)[C@H](O)[C@H]4O)ccc3c1=O)OCO2 do in these assays?
PD-1 reverse act: inactive; Hedgehog inh: inactive; YB-1 expression: inactive; NOMO-1 viab: inactive; MITF inhib: inactive

Results for C[C@H]1CN([C@@H](C)CO)C(=O)Cc2cc(NC(=O)Nc3ccc(C(F)(F)F)cc3)ccc2O[C@@H]1CN(C)Cc1ccc2c(c1)OCO2 ?
Hedgehog inh: inactive; YB-1 expression: inactive; NOMO-1 viab: inactive; MITF inhib: inactive

What do the screens show for `CC(C)(C)[C@H]1COC(CC2=N[C@@H](C(C)(C)C)CO2)=N1`?
PD-1 reverse act: inactive; Hedgehog inh: inactive; YB-1 expression: inactive; NOMO-1 viab: inactive; MITF inhib: inactive

What do the screens show for `Cc1ccc(S(=O)(=O)Nc2cccc3c2O[C@@H](CN(C)Cc2ccc(Oc4ccccc4)cc2)[C@@H](C)CN([C@H](C)CO)C3=O)cc1`?
PD-1 reverse act: inactive; Hedgehog inh: inactive; YB-1 expression: inactive; NOMO-1 viab: 86; MITF inhib: inactive

How did COc1ccc2[nH]c(=O)c(CN(C)S(=O)(=O)c3ccc(C)cc3)cc2c1 do in these assays?
PD-1 reverse act: inactive; NOMO-1 viab: inactive; MITF inhib: inactive

What do the screens show for `Cn1cnnc1S/C=C/C(=O)c1ccc(Cl)cc1`?
PD-1 reverse act: inactive; Hedgehog inh: inactive; YB-1 expression: inactive; NOMO-1 viab: 116; MITF inhib: inactive

How did CCC(C)(C)NC(=S)Nc1cccc(OC)c1 do in these assays?
PD-1 reverse act: inactive; Hedgehog inh: inactive; YB-1 expression: inactive; NOMO-1 viab: inactive; MITF inhib: inactive

Results for N#Cc1c(NC(=O)C2CC(c3ccccc3O)=NO2)sc2c1CCCC2 (configuration not stated) ?
NOMO-1 viab: inactive; MITF inhib: inactive

How did O=C(NCCO)c1ccc(N2C(=O)c3ccccc3C2=O)cc1 do in these assays?
PD-1 reverse act: inactive; Hedgehog inh: inactive; YB-1 expression: inactive; NOMO-1 viab: inactive; MITF inhib: inactive

What do the screens show for `CCC(Sc1nnc(C)s1)C(=O)Nc1ccc(Cl)cc1` (configuration not stated)?
PD-1 reverse act: inactive; NOMO-1 viab: inactive; MITF inhib: inactive

How did C[C@@H]1CN([C@H](C)CO)C(=O)Cc2cc(NS(=O)(=O)c3ccccc3)ccc2O[C@@H]1CN(C)Cc1ccc(Oc2ccccc2)cc1 do in these assays?
PD-1 reverse act: inactive; Hedgehog inh: inactive; YB-1 expression: inactive; NOMO-1 viab: inconclusive; MITF inhib: inactive

Results for C[C@@H]1CN([C@H](C)CO)C(=O)Cc2cc(NC(=O)c3ccncc3)ccc2O[C@@H]1CN(C)Cc1ccc(Oc2ccccc2)cc1 ?
PD-1 reverse act: inactive; Hedgehog inh: 73; YB-1 expression: inactive; NOMO-1 viab: inactive; MITF inhib: inactive

Results for C=C1C(=O)O[C@@H]2/C=C(/CO)CC/C=C(/C)C[C@H](OC(=O)C(C)CO)[C@@H]12 (some centres not stated) ?
PD-1 reverse act: inactive; Hedgehog inh: inactive; YB-1 expression: inactive; NOMO-1 viab: 118; MITF inhib: inactive

How did C[C@H]1CN([C@@H](C)CO)C(=O)c2cccc(NC(=O)c3ccc(-c4nccs4)cc3)c2O[C@H]1CN(C)Cc1ccc(Cl)c(Cl)c1 do in these assays?
Hedgehog inh: inactive; YB-1 expression: inactive; NOMO-1 viab: 102; MITF inhib: inactive

Results for C[C@H](CO)N1C[C@H](C)[C@H](CN(C)S(=O)(=O)c2ccc(F)cc2)Oc2c(NC(=O)Nc3ccc4c(c3)OCO4)cccc2C1=O ?
PD-1 reverse act: inactive; Hedgehog inh: 92; YB-1 expression: inactive; NOMO-1 viab: inactive; MITF inhib: inactive

What do the screens show for `Cc1noc(C)c1S(=O)(=O)Nc1ccc2c(c1)C(=O)N([C@H](C)CO)C[C@H](C)[C@H](CN(C)Cc1ccc(C(=O)Nc3ccccc3N)cc1)O2`?
PD-1 reverse act: inactive; YB-1 expression: inactive; NOMO-1 viab: 108; MITF inhib: inactive

How did C[C@H]1CN([C@@H](C)CO)C(=O)c2cccc(NC(=O)c3ccc(-c4nccs4)cc3)c2O[C@@H]1CN(C)Cc1ccc(C(=O)O)cc1 do in these assays?
PD-1 reverse act: inactive; Hedgehog inh: inactive; YB-1 expression: inactive; NOMO-1 viab: inactive; MITF inhib: inactive

What do the screens show for `O=C(CN1C(=O)/C(=C\c2ccc(F)cc2)N=C1c1ccccc1)c1ccco1`?
PD-1 reverse act: inactive; Hedgehog inh: inactive; YB-1 expression: inactive; NOMO-1 viab: inactive; MITF inhib: inactive

What do the screens show for `C[C@H](CO)N1C[C@H](C)[C@H](CN(C)Cc2ccc(Cl)c(Cl)c2)Oc2c(NC(=O)Nc3ccc(C(F)(F)F)cc3)cccc2C1=O`?
PD-1 reverse act: inactive; Hedgehog inh: inactive; YB-1 expression: inactive; NOMO-1 viab: 94; MITF inhib: inactive

How did CCOC(=O)CC1Sc2ccccc2N=C1SCC(=O)Nc1cccc(C(F)(F)F)c1 (configuration not stated) do in these assays?
PD-1 reverse act: inactive; Hedgehog inh: inactive; YB-1 expression: inactive; NOMO-1 viab: 126; MITF inhib: inactive

What do the screens show for `CN(C)c1nc(C(C)(C)C)cc2c1C(=O)NC2=O`?
PD-1 reverse act: inactive; Hedgehog inh: inactive; YB-1 expression: inactive; NOMO-1 viab: inactive; MITF inhib: inactive

What do the screens show for `COc1ccc(S(=O)(=O)Nc2ccc3c(c2)C(=O)N([C@@H](C)CO)C[C@H](C)[C@H](CN(C)Cc2ccc(C(=O)Nc4ccccc4N)cc2)O3)cc1`?
PD-1 reverse act: inactive; YB-1 expression: inactive; NOMO-1 viab: 108.8; MITF inhib: inactive

Results for C[C@@H]1CN([C@H](C)CO)C(=O)c2cccc(NC(=O)Nc3ccccc3)c2O[C@@H]1CN(C)Cc1ccc(C(=O)Nc2ccccc2N)cc1 ?
PD-1 reverse act: inactive; YB-1 expression: inactive; NOMO-1 viab: 128.3; MITF inhib: inactive

What do the screens show for `Cc1c(CO)c2ccccc2n1Cc1ccccc1C#N`?
PD-1 reverse act: inactive; NOMO-1 viab: 121; MITF inhib: inactive

Results for CC(=O)c1ccc(NC(=O)CCCC(=O)O)cc1 ?
PD-1 reverse act: inactive; NOMO-1 viab: inactive; MITF inhib: inactive

What do the screens show for `Cc1cc(C)nc(S/C=C/C(=O)c2ccc(Cl)cc2)n1`?
PD-1 reverse act: inactive; Hedgehog inh: inactive; YB-1 expression: inactive; NOMO-1 viab: 121; MITF inhib: inactive

Source: PubChem
